Test results as given in PubChem BioAssay (Tox21).
Results filed as inconclusive are left out. Activity calls are given as the source filed them. Unless noted, calls follow the shape of the dose curve; as a rule, active = well fitted curve in the direction sought with a large enough effect in the repeat runs; inconclusive = weak or mixed curves; inactive = no such curve, though single readings can be large; an effect the other way counts as inactive or inconclusive.

Key:
[1] = A CellTox Green Cytotoxicity Assay to monitor cytotoxicity in HepG2 cells - 8 hour (AID 1224890); also: nearly all actives have a fitted effect of over 45% in size
In short: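 Read-out is fluorescence of a cyanine dye excluded from live cells that stains DNA of dead HepG2 cells, with signal proportional to cytotoxicity. Plates were read at 0, 8, 16, 24, 32 and 40 h after compound addition.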

[2] = qHTS assay to identify small molecule antagonists of the estrogen receptor alpha (ER-alpha) signaling pathway using the BG1 cell line in the presence of 0.1 nM 17-beta-estradiol - cell viability counter screen (AID 1259241); also: nearly all actives have a fitted effect of over 40% in size; also: potency is read from the fitted curve at half-maximal effect
In short: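 Following 5 days in phenol red-free medium with charcoal-stripped serum, VM7Luc4E2 cells received test compounds alongside 0.1 nM 17beta-estradiol (final) at 37C for 22 hr. Live cells were then quantified via protease-substrate fluorescence.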

[3] = qHTS assay to identify small molecule antagonists of the androgen receptor (AR) signaling pathway using the MDA cell line in the presence of 0.5 nM R1881 - cell viability counter screen (AID 1259242); also: nearly all actives have a fitted effect of over 45% in size; also: potency is read from the fitted curve at half-maximal effect
In short: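 Counter screen for cytotoxicity run in the same wells as the AR antagonist reporter screen: MDA-kb2 cells were treated 16 hr with test compounds and 0.5 nM R1881, then live-cell protease activity was measured by fluorescence.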

[4] = target: Androgen receptor (Homo sapiens) (UniProt P10275); assay: qHTS assay to identify small molecule antagonists of the androgen receptor (AR) signaling pathway using the MDA cell line in the presence of 0.5 nM R1881 (AID 1259243); also: nearly all actives have a fitted effect of over 50% in size; also: potency is read from the fitted curve at half-maximal effect
In short: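 Luciferase luminescence is the read-out: compounds are tested for suppressing 0.5 nM R1881-driven MMTV reporter activity in MDA-kb2 cells after 16 hr at 37C.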

[5] = target: Estrogen receptor (Homo sapiens) (UniProt P03372); assay: qHTS assay to identify small molecule antagonists of the estrogen receptor alpha (ER-alpha) signaling pathway using the BG1 cell line in the presence of 0.1 nM 17-beta-estradiol (AID 1259244); also: nearly all actives have a fitted effect of over 50% in size; also: potency is read from the fitted curve at half-maximal effect
In short: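 Cells: VM7Luc4E2, endogenous ER-alpha, 4x ERE-luc stable. Pre-culture 5 d, phenol red-free, charcoal-stripped FBS. Plated 24 h, compound + E2 0.1 nM final, 22 h 37C/5% CO2. Readout ONE-Glo luminescence.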

[6] = qHTS assay to identify small molecule HDAC inhibitors (AID 1259364); also: top concentration of the series differs between compounds; nearly all actives have a fitted effect of over 45% in size
In short: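 Luminescence from a cell-permeant luminogenic class I/II HDAC substrate reports endogenous deacetylase activity in intact HCT-116 cells treated with compounds for 2 h.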

[7] = qHTS assay to identify small molecule HDAC inhibitors - cell viability counter screen (AID 1259365); also: series mostly up to about 92 µM; nearly all actives have a fitted effect of over 50% in size
In short: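 HCT-116 wild-type, overnight attachment; 2hr drug exposure, 37C; CellTiter-Glo luminescent ATP readout after 30min RT.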

[8] = qHTS assay to identify small molecule agonists of the sonic hedgehog signaling (Shh) pathway - cell viability counter screen (AID 1259366); also: nearly all actives have a fitted effect of over 50% in size
In short: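 Compounds in DMSO were pin-transferred onto 3T3 Gli1-Luc cells that had settled 4hr; plates then stood 24hr at 37C and 5% CO2. One hour before the end, CellTiter-Fluor was added and fluorescence recorded.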

[9] = qHTS assay to identify small molecule antagonists of the sonic hedgehog signaling (Shh) pathway - cell viability counter screen (AID 1259367); also: nearly all actives have a fitted effect of over 55% in size
In short: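 NIH/3T3-derived Gli1-Luc reporter cells (2,000 per well) rested 4 hr at 37 C, then received DMSO compounds plus conditioned medium. After 23 hr of treatment, CellTiter-Fluor was added for 1 hr at 37C and fluorescence read.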

[10] = qHTS assay to identify small molecule phospholipidosis (PLD) inducers (AID 1259344; active = well fitted curve in the direction sought with a large enough effect; an effect the other way counts as inactive or inconclusive)
In short: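 HepG2 cells on collagen I, attached 4 h at 37 C, were co-treated with compound and LipidTOX Red dye for 24 h at 37 C, then fixed with paraformaldehyde plus Hoechst 33342 and imaged by high-content microscopy for phospholipid accumulation.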
% is scaled to controls: 0 for no effect and ±100 for the full control effect.

Androgen receptor (Homo sapiens), sequence (P10275 whole entry, looked up): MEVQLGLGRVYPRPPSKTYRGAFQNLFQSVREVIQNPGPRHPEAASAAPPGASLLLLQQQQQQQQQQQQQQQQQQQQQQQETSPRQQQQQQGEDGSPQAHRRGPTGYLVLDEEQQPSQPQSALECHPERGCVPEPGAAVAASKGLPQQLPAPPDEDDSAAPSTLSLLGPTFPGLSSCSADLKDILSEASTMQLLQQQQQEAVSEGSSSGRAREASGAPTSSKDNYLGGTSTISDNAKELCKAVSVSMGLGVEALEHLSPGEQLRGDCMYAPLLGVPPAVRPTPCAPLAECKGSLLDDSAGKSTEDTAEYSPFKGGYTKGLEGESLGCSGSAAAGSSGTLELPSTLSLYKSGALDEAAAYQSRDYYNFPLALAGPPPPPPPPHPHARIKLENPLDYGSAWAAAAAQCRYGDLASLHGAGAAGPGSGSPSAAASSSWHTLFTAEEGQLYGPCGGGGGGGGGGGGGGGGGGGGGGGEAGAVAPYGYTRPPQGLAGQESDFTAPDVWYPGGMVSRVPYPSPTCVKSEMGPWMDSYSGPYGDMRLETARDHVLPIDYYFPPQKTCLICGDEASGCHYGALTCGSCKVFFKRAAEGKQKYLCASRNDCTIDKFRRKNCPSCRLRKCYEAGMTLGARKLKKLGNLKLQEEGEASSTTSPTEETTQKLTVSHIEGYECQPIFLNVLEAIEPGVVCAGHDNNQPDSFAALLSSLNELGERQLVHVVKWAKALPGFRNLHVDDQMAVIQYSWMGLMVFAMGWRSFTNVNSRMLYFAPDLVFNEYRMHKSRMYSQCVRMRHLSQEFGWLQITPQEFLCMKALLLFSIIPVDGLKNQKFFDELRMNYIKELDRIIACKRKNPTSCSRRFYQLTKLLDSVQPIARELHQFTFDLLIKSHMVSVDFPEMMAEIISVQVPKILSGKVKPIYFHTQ
Estrogen receptor (Homo sapiens), sequence (P03372 whole entry, looked up): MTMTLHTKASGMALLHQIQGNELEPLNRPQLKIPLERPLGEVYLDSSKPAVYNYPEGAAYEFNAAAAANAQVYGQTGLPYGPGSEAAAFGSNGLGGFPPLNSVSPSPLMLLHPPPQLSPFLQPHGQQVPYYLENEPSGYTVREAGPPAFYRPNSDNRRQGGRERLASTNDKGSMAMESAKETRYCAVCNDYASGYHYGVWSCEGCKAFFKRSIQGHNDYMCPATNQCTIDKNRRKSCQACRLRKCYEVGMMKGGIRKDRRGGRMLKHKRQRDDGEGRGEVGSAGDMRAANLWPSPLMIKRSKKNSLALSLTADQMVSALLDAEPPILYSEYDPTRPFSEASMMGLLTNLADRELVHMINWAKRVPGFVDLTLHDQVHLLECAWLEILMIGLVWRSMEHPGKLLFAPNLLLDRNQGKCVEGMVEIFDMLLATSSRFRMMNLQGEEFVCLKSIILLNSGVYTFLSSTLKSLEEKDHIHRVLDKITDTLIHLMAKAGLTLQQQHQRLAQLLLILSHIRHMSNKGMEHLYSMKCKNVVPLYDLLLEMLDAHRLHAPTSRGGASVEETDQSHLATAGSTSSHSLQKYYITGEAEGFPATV

Cc1c(C(=O)NN2CCCCC2)nn(-c2ccc(Cl)cc2Cl)c1-c1ccc(Cl)cc1
inactive: Potency [1] | Potency [2] | Potency [3] | Potency [5] | Potency [6] | Potency [7] | Potency [8] | Potency [9]
active: Potency [4] 26.6 µM

N#C[C@@H]1C[C@@H]2C[C@@H]2N1C(=O)[C@@H](N)C12CC3CC(CC(O)(C3)C1)C2
inactive: Potency [1] | Potency [2] | Potency [3] | Potency [5] | PLD induction [10] -3.21% [at 7.66 µM] | Potency [6] | Potency [7] | Potency [8] | Potency [9]

O=C(c1ccc(O)cc1)c1ccc(Cl)cc1
inactive: Potency [1] | Potency [2] | Potency [3]

CO/N=C1\CN(c2nc3c(cc2F)c(=O)c(C(=O)O)cn3C2CC2)CC1CN (stereo unspecified)
inactive: Potency [1] | Potency [2] | Potency [3] | Potency [5] | outcome [10] | Potency [6] | Potency [7] | Potency [9]

COc1cc2c(cc1OC)-c1cc(=Nc3c(C)cc(C)cc3C)n(C)c(=O)n1CC2
inactive: Potency [1] | Potency [2] | Potency [3] | Potency [5] | outcome [10] | Potency [6] | Potency [7] | Potency [8]

O=C1OCCN1/N=C/c1ccc([N+](=O)[O-])o1
inactive: Potency [1] | Potency [2] | Potency [3] | Potency [5] | outcome [10] | Potency [6] | Potency [7] | Potency [8]

CC(CCc1ccc2c(c1)OCO2)NN (stereo unspecified)
inactive: Potency [1] | Potency [2] | Potency [3] | Potency [5] | outcome [10] | Potency [6] | Potency [8] | Potency [9]

C[Si]1(C)O[Si](C)(C)O[Si](C)(C)O1
inactive: Potency [1] | Potency [2] | Potency [3] | Potency [4] | Potency [7] | Potency [8]

C/C=C/C=C/CCCCCCCO
inactive: Potency [1] | Potency [2] | Potency [3] | Potency [5]

COc1ccc(C(=O)c2cccc(O)c2)c(OC)c1
inactive: Potency [1] | Potency [2] | Potency [3] | Potency [4] | Potency [5] | Potency [6] | Potency [7] | Potency [8] | Potency [9]

CCCC(=O)O[C@]1(C(=O)COC(=O)CC)CC[C@H]2[C@@H]3CCC4=CC(=O)CC[C@]4(C)[C@H]3[C@@H](O)C[C@@]21C
inactive: cytotoxicity increase [1] -2.4% [at 15.8 µM] | activity change, negative = cytotoxicity [2] 7.4% [at 19 µM] | viability change, negative = cytotoxic [3] 0.0902% [at 19 µM] | activity change, negative = inhibition [5] 31.4% [at 19 µM] | PLD induction [10] -3.36% [at 7.66 µM] | activity change, negative = inhibition [6] -0.144% [at 19 µM] | activity change, negative = cytotoxicity [7] -1.94% [at 19 µM] | viability change, negative = cytotoxic [8] 2.28% [at 19 µM]

Nc1c(I)cc(I)c(C(=O)N(CCC(=O)O)c2ccccc2)c1I
inactive: Potency [1] | Potency [2] | Potency [3] | Potency [4] | Potency [6] | Potency [7] | Potency [8] | Potency [9]

CCc1nn(CCCN2CCN(c3cccc(Cl)c3)CC2)c(=O)n1CCOc1ccccc1
active: Potency [3] 26.6 µM | Potency [5] 11.9 µM
inactive: Potency [1] | Potency [2] | outcome [10] | Potency [6] | Potency [7] | Potency [8] | Potency [9]

CC(C)(C)CC(C)(C)c1ccc(OCCO)cc1
active: Potency [2] 54.2 µM | Potency [3] 48.3 µM | Potency [4] 6.82 µM | Potency [5] 10.8 µM
inactive: Potency [1] | outcome [10] | Potency [6]

Cc1cc(O)c2c(O)c3c(O)cccc3cc2c1
inactive: Potency [1] | Potency [2] | Potency [3] | Potency [4] | outcome [10] | Potency [6] | Potency [7] | Potency [8] | Potency [9]

CN1CCN(c2c(F)cc3c(=O)c(C(=O)O)cn4c3c2OCN4C)CC1
inactive: cytotoxicity increase [1] -3.25% [at 15.8 µM] | activity change, negative = cytotoxicity [2] 0.712% [at 19 µM] | viability change, negative = cytotoxic [3] 0.172% [at 19 µM] | activity change, negative = inhibition [5] 2.06% [at 19 µM] | outcome [10] | activity change, negative = inhibition [6] 8.76% [at 19 µM] | viability change, negative = cytotoxic [8] 2.32% [at 19 µM] | viability change, negative = cytotoxic [9] -1.18% [at 19 µM]

CCCOC(=O)c1ccc(N)cc1
inactive: Potency [1] | Potency [2] | Potency [3] | Potency [5] | outcome [10] | Potency [7] | Potency [8]

O=C(NCCCN1CCOCC1)c1ccc(Cl)cc1
inactive: Potency [1] | Potency [2] | Potency [3] | Potency [5] | outcome [10] | Potency [6] | Potency [8] | Potency [9]

CCCCC(=O)O[C@]1(C(=O)CO)CC[C@H]2[C@@H]3CCC4=CC(=O)CC[C@]4(C)[C@H]3[C@@H](O)C[C@@]21C
inactive: Potency [1] | Potency [2] | Potency [3] | Potency [5] | outcome [10] | Potency [6] | Potency [7] | Potency [8] | Potency [9]

COCc1c(C(C)C)nc(C(C)C)c(/C=C/[C@@H](O)C[C@@H](O)CC(=O)O)c1-c1ccc(F)cc1
inactive: Potency [1] | Potency [2] | Potency [3] | Potency [5] | outcome [10] | Potency [6] | Potency [7] | Potency [8]

CCc1c2c(nc3ccc(OC(=O)N4CCC(N5CCCCC5)CC4)cc13)-c1cc3c(c(=O)n1C2)COC(=O)[C@]3(O)CC
inactive: Potency [1] | Potency [2] | Potency [3] | outcome [10] | Potency [6] | Potency [7] | Potency [9]
active: Potency [5] 23.7 µM

CN(C)CCOC1=Cc2ccccc2Sc2ccc(Cl)cc21
inactive: Potency [1] | Potency [2] | Potency [3] | Potency [5] | outcome [10] | Potency [7]

CCOc1cc(N)c(Cl)cc1C(=O)NCC1CN(Cc2ccc(F)cc2)CCO1 (stereo unspecified)
inactive: Potency [1] | Potency [2] | Potency [3] | Potency [5] | outcome [10] | Potency [6] | Potency [7] | Potency [8] | Potency [9]
